Bioassay records from PubChem BioAssay.
Most compounds without a hit are left out; they make up all but 1.2% or so of the library.
E-sel TNF inh = TNF alpha driven E-selectin expression inhibition; HUVEC TNFa-induced E-selectin immunofluorescence, high content; inhibition, % at 2 µM; 120,000 tested, 0.71% active;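 active means inhibition above the batch mean plus 3 SD, and confirmed as a hit on visual image review, cut at about 43% in these data; inconclusive means passes the inhibition cutoff but fails visual image review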;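 further: 0% = TNF-stimulated DMSO wells and 100% = unstimulated control wells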
VCAM1 TNFa inh = reduces TNF alpha induced VCAM1 expression in HUVEC; HUVEC TNFa-induced VCAM-1 immunofluorescence, high-content imaging; inhibition, % at 2 µM; 95,000 tested, 0.48% active;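 active means inhibition above the batch mean plus 3 SD, with images confirmed as a hit by eye, cut at about 37% in these data; inconclusive means inhibition above that limit but hit not confirmed in images; inactive means inhibition not above that limit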;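 further: 0% = TNF-stimulated DMSO wells and 100% = unstimulated control wells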
cytoskel mod = cytoskeleton assembly modification | 91,000 tested, 0.18% active | inhibition, % at 2 µM | HUVEC TNFa F-actin phalloidin imaging, high content;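 active means inhibition above the batch mean plus 3 SD and confirmed as a hit by visual image inspection, cut at about 30% in these data, passing the limit was not always enough; inconclusive means above the inhibition threshold but rejected on visual inspection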
HUVEC tox TNFa = HUVEC cytotoxicity counter-screen, TNF alpha stimulated; HUVEC TNFalpha-stimulated, Hoechst cell count, imaging; cell count reduction, % at 2 µM; 93,000 tested, 0.17% active; AID 848;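 active means cell count reduction exceeding the screen mean by over 5 SD, scaled to untreated wells per plate, cut at about 78% in these data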;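 further: cells counted after 24 h of TNF alpha exposure following the 1 h pretreatment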
Numbers without * were called inactive.

Results for Cc1cccc(C(=O)NC(=S)N2CCN(C(=S)NC(=O)c3cccc(C)c3)CC2)c1 ?
E-sel TNF inh: 3.3

Results for COc1cc(CNCc2cccs2)ccc1OCc1ccccc1 ?
E-sel TNF inh: -64.2; VCAM1 TNFa inh: 16.7; cytoskel mod: 7.4; HUVEC tox TNFa: -7.0

What do the screens show for `Cc1nc(SCC(N)=O)c([N+](=O)[O-])[nH]1`?
E-sel TNF inh: 62.8*

What do the screens show for `CCOC(=O)C1CCCN(C(=O)COC(=O)c2cc(=O)c3ccccc3o2)C1` (configuration not stated)?
E-sel TNF inh: 63.6*; VCAM1 TNFa inh: -5.0; cytoskel mod: -18.4; HUVEC tox TNFa: 0.8

Results for Cc1ccc(S(=O)(=O)Cn2nnnc2C(C(C)C)N2CCN(c3nc4ccccc4s3)CC2)cc1 (configuration not stated) ?
E-sel TNF inh: -0.2; VCAM1 TNFa inh: 50.5*; cytoskel mod: 22.4; HUVEC tox TNFa: 40.0

Results for COc1cc(S(=O)(=O)N(Cc2ccccn2)Cc2ccco2)ccc1-n1cnnn1 ?
E-sel TNF inh: 54.8*; VCAM1 TNFa inh: -1.4; cytoskel mod: -9.5; HUVEC tox TNFa: -2.9

How did C/C=C/COC(=O)c1[nH]c2c(c1C)C(=O)CC(c1ccco1)C2 (configuration not stated) do in these assays?
VCAM1 TNFa inh: 51.2*; cytoskel mod: -4.3; HUVEC tox TNFa: 64.1

How did CCOC(=O)c1cnc2nc[nH]n2c1=O do in these assays?
E-sel TNF inh: 15.8

What do the screens show for `O=c1ncn(-c2ccccc2F)c2ncccc12`?
E-sel TNF inh: 67.4*; VCAM1 TNFa inh: 4.6; cytoskel mod: -2.6; HUVEC tox TNFa: -2.4

How did C=CCc1cccc(/C=N/NC(=O)CCCNc2ccc(C)cc2)c1O do in these assays?
E-sel TNF inh: 68.7*

What do the screens show for `CCOc1ccc2[nH]c(C)c(CN3CCCCC3)c(=O)c2c1`?
VCAM1 TNFa inh: 11.3; cytoskel mod: -1.9; HUVEC tox TNFa: 9.3

What do the screens show for `Cc1ccc(NC2=C/C(=N/S(=O)(=O)c3cccs3)c3ccccc3C2=O)cc1C`?
E-sel TNF inh: -4.4

How did COc1ccc(/C(O)=C2/C(=O)C(=O)N(Cc3cccnc3)C2c2ccncc2)cc1F (configuration not stated) do in these assays?
E-sel TNF inh: 70.0*; VCAM1 TNFa inh: 3.7; cytoskel mod: -10.6; HUVEC tox TNFa: 36.7

How did Cn1nnc(NC(=O)c2ccccc2)n1 do in these assays?
E-sel TNF inh: -29.4; VCAM1 TNFa inh: -9.6; cytoskel mod: 0.3; HUVEC tox TNFa: -17.8

Results for C=CCNC(=O)c1c(-c2c(F)cccc2Cl)noc1C ?
E-sel TNF inh: 21.5; VCAM1 TNFa inh: -5.2; HUVEC tox TNFa: -58.6

How did O=S(=O)(c1ccc2c(c1)C(=NO)c1cc(S(=O)(=O)N3CCCCC3)ccc1-2)N1CCCCC1 do in these assays?
E-sel TNF inh: 5.7; VCAM1 TNFa inh: 99.8*; cytoskel mod: 59.6*; HUVEC tox TNFa: 90.3*

What do the screens show for `Cc1cc(NC(=O)C2C3C=CC(C3)C2C(=O)O)no1` (configuration not stated)?
E-sel TNF inh: -2.0; VCAM1 TNFa inh: inconclusive; cytoskel mod: inconclusive; HUVEC tox TNFa: 100.0*

Results for CC1C/C(=C/c2ccncc2)C(=O)/C(=C/c2ccncc2)C1 (configuration not stated) ?
E-sel TNF inh: 99.9*

How did Cc1ccccc1Cn1ccc(NC(=O)c2cnn3c2NC(c2ccccc2)CC3C(F)(F)F)n1 (configuration not stated) do in these assays?
E-sel TNF inh: 75.2*; VCAM1 TNFa inh: 4.2; cytoskel mod: 16.5; HUVEC tox TNFa: -34.4

How did C=CCn1c(SCc2ccc(C(=O)OC)cc2)nnc1-c1sc(N)nc1C do in these assays?
E-sel TNF inh: 4.4

How did O=c1cc(CO)oc(CN2CCN(c3ccccc3)CC2)c1O do in these assays?
E-sel TNF inh: 1.6; VCAM1 TNFa inh: 15.5; cytoskel mod: -12.1; HUVEC tox TNFa: 86.1*

How did Cc1ccc(C(=O)CSc2nsc(C)c2C#N)cc1 do in these assays?
E-sel TNF inh: 22.4; VCAM1 TNFa inh: 0.7; cytoskel mod: 74.0*; HUVEC tox TNFa: -10.3

How did C=CCN(C(=O)CCC(=O)O)C1CC(=O)N(c2ccc(OCCC)cc2)C1=O (configuration not stated) do in these assays?
E-sel TNF inh: 92.4*

Results for COc1ccc(-c2cc(C)nc(SCc3cccc(C(=O)O)c3)n2)cc1 ?
E-sel TNF inh: 68.6*

What do the screens show for `CCOC(=O)C1=C(SCC)c2cc3c(n2C1=O)CCCC3`?
E-sel TNF inh: -10.5; VCAM1 TNFa inh: 0.9; cytoskel mod: 30.4*; HUVEC tox TNFa: -16.2

How did O=C(Nc1nnc(SCc2ccccc2)s1)c1cccc([N+](=O)[O-])c1 do in these assays?
E-sel TNF inh: 63.5*

What do the screens show for `Cc1cc(C(=O)CCl)c(C)n1-c1c(C)n(C)n(-c2ccccc2)c1=O`?
E-sel TNF inh: 13.4

What do the screens show for `Cc1cccc(NC(=O)c2cc3ccccc3o2)c1`?
E-sel TNF inh: -8.8; VCAM1 TNFa inh: -9.5; cytoskel mod: -0.1; HUVEC tox TNFa: 3.9

How did Cn1ccnc1SCC(=O)Nc1nc2c(F)c(F)c(F)cc2s1 do in these assays?
E-sel TNF inh: -7.8

How did CCn1cc(C(=O)NNC(=O)c2ccc(Cl)cc2)c(=O)c2ccc(C)nc21 do in these assays?
E-sel TNF inh: -60.0

What do the screens show for `CN(CCC#N)C(=O)COC(=O)c1ccc(Cl)c(S(N)(=O)=O)c1`?
E-sel TNF inh: -0.9; VCAM1 TNFa inh: 4.2; cytoskel mod: 0.5; HUVEC tox TNFa: 8.5

Results for COc1ccc(C(=O)c2ccc(N(C)C)cc2)c2ccccc12 ?
E-sel TNF inh: -3.6; VCAM1 TNFa inh: 59.7*; cytoskel mod: 27.1; HUVEC tox TNFa: 53.9

What do the screens show for `CCC(=O)Nc1cccc(NC(=O)c2cc3ccccc3o2)c1`?
VCAM1 TNFa inh: 86.1*; cytoskel mod: -56.3; HUVEC tox TNFa: 86.8*

What do the screens show for `COc1ccc(-c2cc(C(F)(F)F)nc(NCc3ccco3)n2)cc1OC`?
VCAM1 TNFa inh: 0.8; cytoskel mod: 17.3; HUVEC tox TNFa: -35.7

Results for COC(=O)C1=C(N)Oc2cc(C)n(CC3CCCO3)c(=O)c2C1c1ccc(Cl)cc1 (configuration not stated) ?
E-sel TNF inh: 8.8; VCAM1 TNFa inh: 18.2; cytoskel mod: -22.0; HUVEC tox TNFa: -19.1

How did O=c1cc(O)n(-c2ccc(F)cc2)c(=S)[nH]1 do in these assays?
E-sel TNF inh: 71.1*; VCAM1 TNFa inh: 6.5; cytoskel mod: 2.6; HUVEC tox TNFa: -13.6

How did N#CC1(c2ccccc2)CCC(=NO)CC1 (configuration not stated) do in these assays?
E-sel TNF inh: -18.9; VCAM1 TNFa inh: -17.4; cytoskel mod: 14.5; HUVEC tox TNFa: -1.3

What do the screens show for `O=C(COC(=O)c1ccccc1C(=O)c1ccc(Cl)c([N+](=O)[O-])c1)NC1CCCCCC1`?
E-sel TNF inh: 8.6; VCAM1 TNFa inh: 86.8*; cytoskel mod: 20.4; HUVEC tox TNFa: 28.5

What do the screens show for `CN(C)c1cccc(C(=O)Nc2ccc(N3CCOCC3)cc2)c1`?
E-sel TNF inh: 5.9; VCAM1 TNFa inh: 1.3; cytoskel mod: 32.4*; HUVEC tox TNFa: -46.3
